Laboratory results taken from PubChem BioAssay (EPA / NIEHS).
Records with an inconclusive call do not appear. Active and inactive are the calls of the source. The calls were made as follows, unless noted: active = hit-call score of the fitted dose curve at least 0.9, where 1 is the maximum; inconclusive = response in the unintended direction; inactive = score below 0.9.

How the values were obtained:
[1] = ATG_TGFb_CIS: Attagene CIS-FACTORIAL HepG2 Assay for human Transforming Growth Factor (TGF) (AID 2282967; active = hit-call score of the fitted dose curve at least 0.9, where 1 is the maximum; inactive = score below 0.9); settings: HepG2 Attagene CIS TGFb reporter, mRNA transcription; actives raise or lower the signal
In short: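 HepG2 cells transiently transfected with cis-promoter-driven multiplexed reporter units; 24 h compound exposure. Reporter mRNA measured by RT-PCR, 6-FAM labeling, HpaI digestion and capillary electrophoresis; bidirectional fit versus DMSO baseline.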

[2] = ATG_VDRE_CIS: Attagene CIS-FACTORIAL HepG2 Assay for human Vitamin D Receptor Element (VDRE) (AID 2282968; active = hit-call score of the fitted dose curve at least 0.9, where 1 is the maximum; inactive = score below 0.9); settings: HepG2 VDRE cis-reporter transcription, actives raise or lower the signal
In short: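 Reporter mRNA induction, quantified by capillary electrophoresis of fluorescently labelled RT-PCR products, was read 24 h after dosing HepG2 cells carrying transiently transfected cis-regulated reporter units; gain or loss relative to DMSO.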

[3] = molecular target: Nuclear receptor subfamily 1 group I member 3 (Homo sapiens) (UniProt Q14994); assay: ATG_CAR_TRANS: Attagene TRANS-FACTORIAL HepG2 Assay for human Constitutive Androstane Receptor (CAR) (AID 2282969); settings: HepG2 Attagene TRANS-FACTORIAL CAR reporter;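 also: activators raise reporter mRNA above DMSO so AC50 marks induction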
In short: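 Readout is reporter mRNA induction, quantified by fluorescent primer extension and capillary electrophoresis after RT-PCR. Cells were HepG2 transiently carrying chimeric NR-Gal4 constructs with GAL4-UAS reporters, treated for 24 h; activity scored upward from DMSO.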

[4] = molecular target: Steroid hormone receptor ERR1 (Homo sapiens) (UniProt P11474); assay: ATG_ERRa_TRANS: Attagene TRANS-FACTORIAL HepG2 Assay for human Estrogen-Related Receptor alpha (ERRa) (AID 2282971); settings: HepG2 Attagene TRANS reporter, ERRa transactivation
In short: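 HepG2 cells were transiently transfected with multiple GAL4-UAS reporter units, then dosed with compound for 24 h. Total RNA was reverse-transcribed, reporter cDNA PCR-amplified and fluorescently labelled, and fragments resolved by capillary electrophoresis; induction was compared with DMSO.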

[5] = molecular target: X-box-binding protein 1 (Homo sapiens) (UniProt P17861); assay: ATG_Xbp1_CIS: Attagene CIS-FACTORIAL HepG2 Assay for human X-box Binding Protein 1 (XBP1) (AID 2282972; active = hit-call score of the fitted dose curve at least 0.9, where 1 is the maximum; inactive = score below 0.9); settings: HepG2 XBP1 cis-element reporter, Attagene multiplex; actives raise or lower the signal
In short: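 HepG2 cells transiently transfected with cis-regulated multiple reporter transcription units; endogenous transcription factor activity measured 24 hours after chemical dosing. Reporter mRNA quantified by RT-PCR, 6-FAM primer extension, HpaI digestion and capillary electrophoresis; bidirectional fitting versus DMSO.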

[6] = ATG_M_19_TRANS: Attagene TRANS-FACTORIAL HepG2 Assay for M19 Transcription Factor (Internal Marker) (AID 2282974); settings: HepG2 Attagene TRANS-FACTORIAL M19 internal marker reporter
In short: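 Cells: human HepG2, transiently transfected with multiplexed reporter transcription units. Exposure: 24 h. Detection: RT-PCR of reporter mRNA with capillary electrophoresis. Analysis: gain-of-signal vs DMSO.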

[7] = molecular target: Estrogen-related receptor gamma (Homo sapiens) (UniProt P62508); assay: ATG_ERRg_TRANS: Attagene TRANS-FACTORIAL HepG2 Assay for human Estrogen-Related Receptor gamma (ERRg) (AID 2282977); settings: HepG2 Attagene TRANS reporter, ERRg transactivation;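 also: hits increase reporter signal over DMSO so potencies reflect activators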
In short: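 HepG2 cells transiently transfected with multiplexed GAL4-UAS reporter units driven by chimeric NR-Gal4 proteins; 24 h exposure. Reporter mRNA quantified by RT-PCR, fluorescent labelling, HpaI digestion and capillary electrophoresis; gain of signal vs DMSO.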

[8] = molecular target: Glucocorticoid receptor (Homo sapiens) (UniProt P04150); assay: ATG_GR_TRANS: Attagene TRANS-FACTORIAL HepG2 Assay for human Glucocorticoid Receptor (GR) (AID 2282978); settings: HepG2 Attagene TRANS GR reporter, mRNA transcription;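 also: activators score as hits since higher reporter transcript over DMSO is fitted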
In short: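 In this trans-factorial format, exogenous NR-GAL4 chimeric proteins in transfected HepG2 cells regulate GAL4-UAS reporter transcription. After 24 h treatment, reporter mRNA induction relative to DMSO is read by RT-PCR and capillary electrophoresis.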

[9] = molecular target: Oxysterols receptor LXR-alpha (Homo sapiens) (UniProt Q13133); assay: ATG_LXRa_TRANS: Attagene TRANS-FACTORIAL HepG2 Assay for human Liver X Receptor alpha (LXRa) (AID 2282980); settings: HepG2 Attagene TRANS reporter, LXRa transactivation
In short: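 Transient HepG2 transfectants, 24 h dosing, RT-PCR/CE mRNA reporter quantitation; gain-of-signal vs DMSO.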

[10] = molecular target: Oxysterols receptor LXR-beta (Homo sapiens) (UniProt P55055); assay: ATG_LXRb_TRANS: Attagene TRANS-FACTORIAL HepG2 Assay for human Liver X Receptor beta (LXRb) (AID 2282981); settings: HepG2 Attagene TRANS GAL4-LXRb reporter, mRNA
In short: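 Transient transfection HepG2 (multiplexed RTUs, GAL4-UAS); NR-Gal4 chimera; 24 h exposure; RNA → RT-PCR → 6-FAM primer extension → HpaI → CE; increase vs DMSO.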

[11] = ATG_M_32_TRANS: Attagene TRANS-FACTORIAL HepG2 Assay for M32 Transcription Factor (Internal Marker) (AID 2282984); settings: HepG2 Attagene TRANS M32 internal marker reporter
In short: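 Measures reporter mRNA induction in human HepG2 liver cells after 24 h chemical treatment. Transcripts from transiently transfected GAL4-UAS reporter units are amplified, fluorescently labelled and sized by capillary electrophoresis; gain of signal relative to DMSO.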

[12] = molecular target: Transcriptional activator Myb (Homo sapiens) (UniProt P10242); assay: ATG_Myb_CIS: Attagene CIS-FACTORIAL HepG2 Assay for human Myeloblastosis (Myb) Proto-Oncogene Transcription Factor (AID 2282986; active = hit-call score of the fitted dose curve at least 0.9, where 1 is the maximum; inactive = score below 0.9); settings: HepG2 Attagene CIS-FACTORIAL Myb reporter transcription; actives raise or lower the signal
In short: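 Steps: transfect HepG2 with cis-regulated reporter units; dose with chemical for 24 h; isolate RNA, reverse-transcribe, PCR-amplify and FAM-label reporter sequences; digest with HpaI; resolve by capillary electrophoresis. Activity fitted in both directions relative to DMSO.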

[13] = molecular target: Nuclear respiratory factor 1 (Homo sapiens) (UniProt Q16656); assay: ATG_NRF1_CIS: Attagene CIS-FACTORIAL HepG2 Assay for human Nuclear Respiratory Factor 1 (NRF1) Orphan Gene (AID 2282987; active = hit-call score of the fitted dose curve at least 0.9, where 1 is the maximum; inactive = score below 0.9); settings: HepG2 NRF1 cis-element reporter, Attagene multiplex; actives raise or lower the signal
In short: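 Fluorescence intensity of labelled reporter cDNA fragments, resolved by capillary electrophoresis, served as readout for NRF1 cis-element activity. Transiently transfected HepG2 cells were dosed for 24 hours; activity in either direction was fitted against DMSO negative control.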

[14] = ATG_Hpa5_TRANS: Attagene TRANS-FACTORIAL HepG2 Assay for human GAL4-Hpa5 Hepatocyte Transcription Factor Basal Promoter (AID 2282975); settings: HepG2 Attagene GAL4-Hpa5 transcription reporter;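 also: hits are increases in reporter mRNA over DMSO baseline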
In short: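 Basal-promoter GAL4 background control within the HepG2 trans-factorial panel of transiently transfected reporter units. Reporter mRNA is measured 24 h after dosing by RT-PCR and capillary electrophoresis, fitted for gain of signal versus DMSO.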

[15] = molecular target: Bile acid receptor (Homo sapiens) (UniProt Q96RI1); assay: ATG_FXR_TRANS: Attagene TRANS-FACTORIAL HepG2 Assay for Farnesoid X Receptor (FXR) (AID 2282979); settings: HepG2 Attagene TRANS FXR-GAL4 reporter transcription;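 also: hits raise reporter mRNA above DMSO so AC50 marks FXR activation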
In short: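 Chimeric FXR-GAL4 activity in transiently transfected human HepG2 liver cells is scored as induction of reporter mRNA after 24 h of dosing. Detection uses RT-PCR with fluorescent labelling and capillary electrophoresis, with DMSO serving as baseline.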

[16] = molecular target: Hepatocyte nuclear factor 4-alpha (Homo sapiens) (UniProt P41235); assay: ATG_HNF4a_TRANS: Attagene TRANS-FACTORIAL HepG2 Assay for human Hepatocyte Nuclear Factor 4 alpha (HNF4a) (AID 2282982); settings: HepG2 HNF4a transactivation reporter, mRNA readout
In short: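 Readout is fluorescent reporter-transcript fragments resolved by capillary electrophoresis after RT-PCR from HepG2 cells dosed for 24 h. Cells carried transfected GAL4-UAS reporter constructs measuring exogenous NR-GAL4 chimera activity; DMSO served as baseline.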

[17] = molecular target: Nuclear receptor subfamily 4 group A member 2 (Homo sapiens) (UniProt P43354); assay: ATG_NURR1_TRANS: Attagene TRANS-FACTORIAL HepG2 Assay for human Nuclear Receptor Related Protein 1 (NURR1) (AID 2282985); settings: HepG2 Attagene TRANS reporter, mRNA readout
In short: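 Transient transfection of HepG2, human liver cells, with multiple GAL4-UAS reporter transcription units. Cells dosed 24 h, RNA isolated, reverse-transcribed, PCR-amplified, FAM-labelled, HpaI-digested, sized by capillary electrophoresis. DMSO served as negative control.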

[18] = ATG_M_06_TRANS: Attagene TRANS-FACTORIAL HepG2 Assay for M06 Transcription Factor (Internal Marker) (AID 2282983); settings: HepG2 Attagene TRANS M06 internal marker reporter;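 also: reporter transcript level by RT-PCR then capillary electrophoresis fluorescence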
In short: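 Measured by capillary electrophoresis of fluorescently labelled RT-PCR products, this endpoint reflects reporter mRNA in HepG2 cells harbouring exogenous NR-GAL4 reporter constructs after 24 h exposure, with DMSO as baseline.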

[19] = ATG_GAL4_TRANS: Attagene TRANS-FACTORIAL HepG2 Assay for GAL4 (Internal Marker) (AID 2282976); settings: HepG2 Attagene TRANS GAL4 internal marker reporter
In short: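 Fluorescence from capillary electrophoresis of labelled RT-PCR products quantifies reporter mRNA induction after 24 h dosing of HepG2 cells carrying transfected GAL4-UAS reporter transcription units. Vehicle DMSO serves as baseline.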

Measured: AC50

X-box-binding protein 1 (Homo sapiens), sequence (P17861 whole entry, looked up): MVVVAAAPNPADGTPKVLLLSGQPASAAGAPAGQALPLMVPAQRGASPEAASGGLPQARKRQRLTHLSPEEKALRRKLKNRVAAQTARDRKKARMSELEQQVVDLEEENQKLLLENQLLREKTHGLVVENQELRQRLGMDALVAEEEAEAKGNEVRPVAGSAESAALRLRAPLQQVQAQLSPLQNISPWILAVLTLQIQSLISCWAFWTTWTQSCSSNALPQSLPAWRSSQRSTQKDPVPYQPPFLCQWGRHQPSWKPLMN
Oxysterols receptor LXR-beta (Homo sapiens), sequence (P55055 whole entry, looked up, the tested form may be a part): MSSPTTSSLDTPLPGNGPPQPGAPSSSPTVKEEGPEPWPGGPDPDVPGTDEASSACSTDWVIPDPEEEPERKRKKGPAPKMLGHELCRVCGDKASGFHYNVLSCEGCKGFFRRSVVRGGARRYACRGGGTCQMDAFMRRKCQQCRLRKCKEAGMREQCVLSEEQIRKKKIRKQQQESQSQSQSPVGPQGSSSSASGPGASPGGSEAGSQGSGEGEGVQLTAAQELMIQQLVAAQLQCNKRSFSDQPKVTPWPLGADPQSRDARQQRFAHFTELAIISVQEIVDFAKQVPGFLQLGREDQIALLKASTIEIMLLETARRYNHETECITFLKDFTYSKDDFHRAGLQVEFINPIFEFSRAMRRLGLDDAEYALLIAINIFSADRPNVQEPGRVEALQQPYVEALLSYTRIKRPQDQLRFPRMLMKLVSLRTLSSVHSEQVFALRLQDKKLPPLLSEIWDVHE
Nuclear receptor subfamily 4 group A member 2 (Homo sapiens), sequence (P43354 whole entry, looked up, the tested form may be a part): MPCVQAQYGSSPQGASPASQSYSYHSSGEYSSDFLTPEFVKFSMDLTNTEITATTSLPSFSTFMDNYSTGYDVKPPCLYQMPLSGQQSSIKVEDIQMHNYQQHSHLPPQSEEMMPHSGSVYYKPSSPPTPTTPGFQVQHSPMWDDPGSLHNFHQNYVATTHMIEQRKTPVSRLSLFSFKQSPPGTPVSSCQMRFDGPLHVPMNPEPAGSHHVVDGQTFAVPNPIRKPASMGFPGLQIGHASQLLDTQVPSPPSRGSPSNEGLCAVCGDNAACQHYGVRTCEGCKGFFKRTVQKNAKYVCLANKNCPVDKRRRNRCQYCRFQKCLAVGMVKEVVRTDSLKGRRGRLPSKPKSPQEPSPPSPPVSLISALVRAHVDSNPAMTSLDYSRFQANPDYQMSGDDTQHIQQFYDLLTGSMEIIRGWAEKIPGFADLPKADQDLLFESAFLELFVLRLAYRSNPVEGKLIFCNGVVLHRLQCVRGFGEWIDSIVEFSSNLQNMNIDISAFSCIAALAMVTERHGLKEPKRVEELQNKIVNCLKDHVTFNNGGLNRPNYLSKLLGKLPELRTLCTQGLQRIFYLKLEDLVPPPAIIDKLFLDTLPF
Nuclear respiratory factor 1 (Homo sapiens), sequence (Q16656 whole entry, looked up, the tested form may be a part): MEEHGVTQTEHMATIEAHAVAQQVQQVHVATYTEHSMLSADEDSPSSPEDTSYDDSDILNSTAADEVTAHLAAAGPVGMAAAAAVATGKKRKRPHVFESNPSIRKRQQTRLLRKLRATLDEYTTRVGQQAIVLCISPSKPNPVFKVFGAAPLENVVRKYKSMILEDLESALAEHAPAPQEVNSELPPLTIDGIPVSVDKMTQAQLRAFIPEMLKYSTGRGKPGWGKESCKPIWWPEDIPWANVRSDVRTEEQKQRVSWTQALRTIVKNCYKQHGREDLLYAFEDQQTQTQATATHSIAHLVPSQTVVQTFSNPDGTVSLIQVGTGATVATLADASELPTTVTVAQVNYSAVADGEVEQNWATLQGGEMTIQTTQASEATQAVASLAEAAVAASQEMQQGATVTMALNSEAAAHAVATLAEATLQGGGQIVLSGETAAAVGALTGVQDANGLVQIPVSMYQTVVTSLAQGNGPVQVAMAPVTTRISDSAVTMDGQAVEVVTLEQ
Bile acid receptor (Homo sapiens), sequence (Q96RI1 whole entry, looked up, the tested form may be a part): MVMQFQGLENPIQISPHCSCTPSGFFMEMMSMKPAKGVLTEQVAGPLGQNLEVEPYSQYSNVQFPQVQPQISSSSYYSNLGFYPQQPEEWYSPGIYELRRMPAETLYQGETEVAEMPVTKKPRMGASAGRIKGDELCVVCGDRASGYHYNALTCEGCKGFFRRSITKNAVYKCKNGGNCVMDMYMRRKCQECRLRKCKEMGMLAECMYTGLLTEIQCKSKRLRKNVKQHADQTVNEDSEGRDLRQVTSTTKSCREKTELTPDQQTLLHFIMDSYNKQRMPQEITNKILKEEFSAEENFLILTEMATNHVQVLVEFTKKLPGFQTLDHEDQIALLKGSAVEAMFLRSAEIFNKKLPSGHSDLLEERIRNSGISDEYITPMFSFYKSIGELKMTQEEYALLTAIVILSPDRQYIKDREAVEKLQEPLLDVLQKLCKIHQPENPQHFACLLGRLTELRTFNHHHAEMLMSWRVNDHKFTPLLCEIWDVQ
Nuclear receptor subfamily 1 group I member 3 (Homo sapiens), sequence (Q14994 whole entry, looked up, the tested form may be a part): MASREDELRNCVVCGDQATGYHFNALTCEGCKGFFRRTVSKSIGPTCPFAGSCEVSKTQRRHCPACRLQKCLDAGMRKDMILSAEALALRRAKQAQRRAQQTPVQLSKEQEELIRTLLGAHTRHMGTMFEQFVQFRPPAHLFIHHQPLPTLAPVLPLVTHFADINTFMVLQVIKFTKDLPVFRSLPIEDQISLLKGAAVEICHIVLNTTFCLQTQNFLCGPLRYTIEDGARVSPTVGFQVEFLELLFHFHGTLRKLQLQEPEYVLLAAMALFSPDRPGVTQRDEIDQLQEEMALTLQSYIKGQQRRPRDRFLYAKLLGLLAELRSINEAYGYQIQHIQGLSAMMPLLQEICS
Glucocorticoid receptor (Homo sapiens), sequence (P04150 whole entry, looked up, the tested form may be a part): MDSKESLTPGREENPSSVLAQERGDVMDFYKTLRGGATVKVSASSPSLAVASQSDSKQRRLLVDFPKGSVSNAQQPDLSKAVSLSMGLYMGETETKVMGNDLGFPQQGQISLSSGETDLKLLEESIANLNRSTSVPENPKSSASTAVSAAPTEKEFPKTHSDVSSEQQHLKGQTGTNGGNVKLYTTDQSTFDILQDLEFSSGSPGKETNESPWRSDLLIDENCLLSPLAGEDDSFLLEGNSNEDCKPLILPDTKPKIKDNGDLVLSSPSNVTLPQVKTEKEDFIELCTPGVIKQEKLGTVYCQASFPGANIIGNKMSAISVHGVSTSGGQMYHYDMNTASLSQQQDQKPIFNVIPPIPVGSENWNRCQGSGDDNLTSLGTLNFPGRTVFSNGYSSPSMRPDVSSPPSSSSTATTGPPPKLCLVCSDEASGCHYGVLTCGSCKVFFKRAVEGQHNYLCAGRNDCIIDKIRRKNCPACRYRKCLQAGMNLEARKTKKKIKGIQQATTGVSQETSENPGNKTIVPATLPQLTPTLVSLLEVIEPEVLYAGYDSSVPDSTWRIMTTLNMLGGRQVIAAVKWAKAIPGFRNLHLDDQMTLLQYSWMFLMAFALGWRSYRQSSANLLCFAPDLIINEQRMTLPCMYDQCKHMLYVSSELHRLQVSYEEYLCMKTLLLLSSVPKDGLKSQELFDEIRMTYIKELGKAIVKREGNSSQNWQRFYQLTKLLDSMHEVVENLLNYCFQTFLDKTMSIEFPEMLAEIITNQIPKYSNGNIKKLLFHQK
Transcriptional activator Myb (Homo sapiens), sequence (P10242 whole entry, looked up): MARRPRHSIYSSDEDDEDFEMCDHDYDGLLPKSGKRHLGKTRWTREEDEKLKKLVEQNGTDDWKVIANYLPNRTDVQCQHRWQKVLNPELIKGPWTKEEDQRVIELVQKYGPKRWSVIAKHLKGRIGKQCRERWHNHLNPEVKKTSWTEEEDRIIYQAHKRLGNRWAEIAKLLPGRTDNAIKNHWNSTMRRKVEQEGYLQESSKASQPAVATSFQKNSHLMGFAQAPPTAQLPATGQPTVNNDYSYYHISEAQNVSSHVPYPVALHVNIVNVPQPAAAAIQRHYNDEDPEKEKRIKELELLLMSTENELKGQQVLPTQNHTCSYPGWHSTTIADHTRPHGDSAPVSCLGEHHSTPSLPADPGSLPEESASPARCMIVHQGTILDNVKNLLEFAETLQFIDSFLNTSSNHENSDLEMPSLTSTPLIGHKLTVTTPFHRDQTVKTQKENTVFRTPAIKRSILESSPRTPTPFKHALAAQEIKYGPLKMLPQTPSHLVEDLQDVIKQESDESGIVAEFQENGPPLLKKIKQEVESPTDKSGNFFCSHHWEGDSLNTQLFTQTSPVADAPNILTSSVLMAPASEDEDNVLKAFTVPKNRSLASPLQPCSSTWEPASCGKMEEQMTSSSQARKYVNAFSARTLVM
Hepatocyte nuclear factor 4-alpha (Homo sapiens), sequence (P41235 whole entry, looked up, the tested form may be a part): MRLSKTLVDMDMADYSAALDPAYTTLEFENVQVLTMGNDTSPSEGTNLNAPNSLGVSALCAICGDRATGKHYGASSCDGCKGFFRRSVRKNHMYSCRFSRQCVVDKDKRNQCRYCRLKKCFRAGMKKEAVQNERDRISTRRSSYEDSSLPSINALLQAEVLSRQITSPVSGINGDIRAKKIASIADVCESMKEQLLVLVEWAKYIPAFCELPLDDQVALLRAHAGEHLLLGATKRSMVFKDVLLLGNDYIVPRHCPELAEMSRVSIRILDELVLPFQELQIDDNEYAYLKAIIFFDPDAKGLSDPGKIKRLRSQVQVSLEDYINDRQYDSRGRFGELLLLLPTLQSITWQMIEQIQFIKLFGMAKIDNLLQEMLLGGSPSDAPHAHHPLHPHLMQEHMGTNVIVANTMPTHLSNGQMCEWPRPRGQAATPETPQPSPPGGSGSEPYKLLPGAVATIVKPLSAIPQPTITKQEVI
Oxysterols receptor LXR-alpha (Homo sapiens), sequence (Q13133 whole entry, looked up): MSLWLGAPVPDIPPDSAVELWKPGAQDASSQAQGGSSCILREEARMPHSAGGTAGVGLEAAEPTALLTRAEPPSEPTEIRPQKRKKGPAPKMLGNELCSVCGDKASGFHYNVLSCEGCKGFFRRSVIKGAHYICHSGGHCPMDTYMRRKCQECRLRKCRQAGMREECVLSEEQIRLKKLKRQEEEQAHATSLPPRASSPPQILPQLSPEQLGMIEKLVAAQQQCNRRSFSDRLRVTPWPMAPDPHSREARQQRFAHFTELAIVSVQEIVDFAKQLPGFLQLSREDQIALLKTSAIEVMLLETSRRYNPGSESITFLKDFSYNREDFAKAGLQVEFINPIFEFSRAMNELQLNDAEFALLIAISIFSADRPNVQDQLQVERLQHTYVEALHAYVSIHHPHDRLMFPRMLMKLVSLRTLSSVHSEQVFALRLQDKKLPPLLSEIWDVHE

CCCCOC(=O)[C@@H](C)Oc1ccc(Oc2ccc(C#N)cc2F)cc1
not listed: [14] | [15] | [16] | [17] | [18] | [19]
inactive: all other assays above

COP(=O)(OC)C(O)C(Cl)(Cl)Cl (configuration not stated)
active: [2] 50 µM | [5] 39.7 µM | [10] 92.4 µM
not listed: [1] | [17] | [18] | [19]
inactive: all other assays above

S=C1NCCN1
inactive: [2] | [5] | [9] | [10] | [16] | [11] | [17] | [12] | [13]

COP(=O)(OC)OC(Br)C(Cl)(Cl)Br (configuration not stated)
inactive: [2] | [5] | [6] | [8] | [15] | [10] | [16] | [12] | [13]

CCCCSP(=O)(SCCCC)SCCCC
active: [2] 12 µM | [12] 83.3 µM
not listed: [1] | [4] | [7] | [9] | [16] | [18] | [19]
inactive: all other assays above

Cc1cc(C2CC2)nc(Nc2ccccc2)n1
inactive: [3] | [15] | [9] | [10] | [16] | [18] | [11] | [17]
active: [2] 28.6 µM | [5] 31.6 µM | [12] 79.1 µM | [13] 76 µM

CCCOCC(=Nc1ccc(Cl)cc1C(F)(F)F)n1ccnc1
not listed: [1] | [3] | [4] | [7] | [8] | [9] | [17] | [18]
inactive: all other assays above

CCCOc1nn(C(=O)NS(=O)(=O)c2ccccc2C(=O)OC)c(=O)n1C
inactive: [2] | [3] | [5] | [6] | [8] | [10] | [16] | [17] | [12] | [13]

C#CC(C)(C)NC(=O)c1cc(Cl)cc(Cl)c1
active: [2] 29.3 µM
inactive: [3] | [5] | [6] | [14] | [9] | [10] | [11] | [17] | [12] | [13]
